Results on 17 compounds are retold here after the supplement of paper PMC4237247.

Counter-ions that a name gives are not always drawn.

In this assay the test system is HeLa. The assay can be described thus: percent cells in G2/M phase; higher = more G2/M arrest. As to conditions: 10 µM; 20 h. The method, then: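 HTS of 79,827 drug-like compounds at 10 uM. HeLa cells in 384-well plates were treated for 20 h, fixed, stained with Vybrant DyeCycle Green and scanned on an Acumen eX3 cytometer to give per-well cell cycle profiles (% cells in each phase). The plate Z' was 0.51. Only hits are listed: G1 hits >4 SD and S hits >5 SD from the mean.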
Consider `COc1ccc(C(=O)c2coc3ccc(OC)cc3c2=O)cc1` (hit class: G1-phase inhibitor), for which the “percent cells in G2/M phase” value came to 19%.
On to `c1ccc2c(c1)Nc1nc3ccccc3nc1O2` (hit class: G1-phase inhibitor), for which the “percent cells in G2/M phase” value came to 21.4%.
Turning to `O=C1c2c(O)ccc(O)c2C(=O)c2c(NCCNCCO)ccc(NCCNCCO)c21` [Mitoxantrone dihydrochloride] (hit class: G1-phase inhibitor), the “percent cells in G2/M phase” value is 0.73%.
Turning to `CC(=O)C1=C(O)C(=O)N(CC(=O)O)C1c1ccccc1F` (configuration not stated) (hit class: S-phase inhibitor), the “percent cells in G2/M phase” value came to 12.9%.
Take `COc1ccc(CSc2nncn2N)cc1` (hit class: S-phase inhibitor): the “percent cells in G2/M phase” value amounted to 15.1%.
As for `COc1[nH]c2ccccc2c1C=NO` (hit class: S-phase inhibitor), the figure is 12.8%; as for `CCN(CC)Cc1c(O)ccc2c(=O)c(-c3ccccc3)coc12` (hit class: S-phase inhibitor), 17%; as for `CC[C@@H](C(=O)[C@@H](C)[C@@H](O)[C@H](C)CCc1ccc(C)c(O)c1C(=O)O)[C@H]1O[C@](CC)([C@H]2CC[C@](O)(CC)[C@H](C)O2)C[C@@H]1C` [Lasalocid sodium salt] (hit class: G1-phase inhibitor), 16.8%.
With `Nc1ccn([C@H]2CC[C@@H](CO)O2)c(=O)n1` [Zalcitabine] (hit class: S-phase inhibitor), the “percent cells in G2/M phase” value was determined as 29.8%.
For the compound `COc1c(C)c2c(c(O)c1C/C=C(\C)CCC(=O)O)C(=O)OC2` [Mycophenolic acid] (hit class: S-phase inhibitor), the “percent cells in G2/M phase” value was 28.6%.
In the case of `C[C@@H]1C[C@H]2[C@@H]3C[C@H](F)C4=CC(=O)C=C[C@]4(C)[C@@]3(Cl)[C@@H](O)C[C@]2(C)[C@H]1C(=O)COC(=O)C(C)(C)C` [Clocortolone pivalate] (hit class: S-phase inhibitor), the “percent cells in G2/M phase” value stood at 30.1%.
As for `Cn1c(SCc2ccccc2)nc2ccccc2c1=O` (hit class: S-phase inhibitor), the “percent cells in G2/M phase” value was determined as 15.4%.
As to `Cc1cc([N+](=O)[O-])ccc1NCc1ccc(F)c(F)c1` (hit class: G1-phase inhibitor), the “percent cells in G2/M phase” value was found to be 18.3%.
With `Cc1cc(N2CCCCC2)c(F)cc1[N+](=O)[O-]` (hit class: S-phase inhibitor) the figure was 22.3%.
As to `O=C(COc1ccc(Cl)cc1)NC(Cc1c[nH]c2ccccc12)C(=O)O` (configuration not stated) (hit class: G1-phase inhibitor), the “percent cells in G2/M phase” value turned out to be 20.6%.
Consider `Cc1ccc(-c2cc(-c3ccccc3Cl)[nH]n2)c(O)c1` (hit class: G1-phase inhibitor), for which the “percent cells in G2/M phase” value was 17.1%.
Consider `C[C@@H]1CCC[C@H](C)N1NC(=O)c1ccc(Cl)c(S(N)(=O)=O)c1` [Clopamide] (hit class: G1-phase inhibitor), for which the “percent cells in G2/M phase” value worked out at 15.9%.
